# Screens: PubChem, several laboratories
# Beta cell apopt: beta cell apoptosis inhibition; INS-1E cytokine-induced death, ATP luminescence, 48 h; percent of positive-control rescue, neutral wells zero; protection from apoptosis, % (no concentration beside the values); 300,000 tested, 0.8% active;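 active = Every replicate reaches about 75%, or at least half do and their mean reaches it too, limit read from the data; inconclusive = At least half of replicates reach the limit but their mean does not; inactive = Under half of replicates reach the limit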;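 also: 0% = cytokine-treated negative control wells and 100% = positive control rescue; higher means more ATP so stronger rescue from cytokine killing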
# CSC inhib: blocks cancer stem cells | cancer stem cell-like cells viability, luminescence | inhibition, % at 7.5 µM | 300,000 tested, 1.1% active; in the data active = inhibition above about 75%; inconclusive = no clear call, values can overlap the other calls; tested in HMLE shEcad cells
# Mdm2 MdmX PPI: human Mdm2/MdmX binding inhibition; O15151+Q00987; AID 485346; 330,000 tested, 3% active; inhibition, % at 8 µM; SaOS-2 split-luciferase Mdm2/MdmX complementation, luminescence;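 active = inhibition of at least 50% at 8 µM in the primary screen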
# Target sequence (O15151 whole entry, looked up): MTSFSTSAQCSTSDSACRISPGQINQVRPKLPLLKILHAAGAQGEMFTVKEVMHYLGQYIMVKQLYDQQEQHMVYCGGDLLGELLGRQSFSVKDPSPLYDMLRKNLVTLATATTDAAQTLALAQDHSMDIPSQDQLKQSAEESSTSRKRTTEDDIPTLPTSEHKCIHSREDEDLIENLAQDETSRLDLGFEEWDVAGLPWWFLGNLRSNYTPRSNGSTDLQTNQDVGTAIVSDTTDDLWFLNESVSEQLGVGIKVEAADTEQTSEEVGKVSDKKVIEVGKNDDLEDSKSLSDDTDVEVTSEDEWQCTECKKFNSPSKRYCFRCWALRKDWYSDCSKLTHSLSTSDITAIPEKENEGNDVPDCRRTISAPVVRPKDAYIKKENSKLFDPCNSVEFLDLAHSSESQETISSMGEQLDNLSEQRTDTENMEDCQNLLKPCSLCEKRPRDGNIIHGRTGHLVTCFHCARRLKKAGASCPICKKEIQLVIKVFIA
# Target sequence (Q00987 whole entry, looked up): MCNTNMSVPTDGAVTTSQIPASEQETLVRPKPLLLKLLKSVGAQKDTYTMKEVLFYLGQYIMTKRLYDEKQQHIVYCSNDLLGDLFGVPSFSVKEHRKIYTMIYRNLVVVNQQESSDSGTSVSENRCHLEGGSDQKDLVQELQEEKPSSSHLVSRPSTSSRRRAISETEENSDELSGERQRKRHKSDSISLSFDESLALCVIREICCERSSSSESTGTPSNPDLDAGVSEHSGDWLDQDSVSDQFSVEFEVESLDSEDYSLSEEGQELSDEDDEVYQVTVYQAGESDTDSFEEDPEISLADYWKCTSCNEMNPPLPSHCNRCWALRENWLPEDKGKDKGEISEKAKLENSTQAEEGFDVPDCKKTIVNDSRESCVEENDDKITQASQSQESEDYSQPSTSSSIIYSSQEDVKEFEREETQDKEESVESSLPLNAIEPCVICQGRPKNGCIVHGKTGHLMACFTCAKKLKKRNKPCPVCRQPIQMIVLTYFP
# MPTP block: blocks calcium-induced mitochondrial swelling. inhibition, % at 10 µM. 360,000 tested, 1.4% active. isolated mouse mitochondria, Ca2+ swelling absorbance, 30 min;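 active = inhibition of 50% or more, scaled per plate between neutral and stimulator controls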;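 also: 0% = DMSO wells given calcium and 100% = 1 mM EGTA wells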
# Gli-Sufu block: antagonists of Gli-Sufu signaling; inhibition, % at 5 µM; Sufu-KO-LIGHT fibroblasts, Gli luciferase reporter luminescence; 340,000 tested, 0.74% active;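 active = inhibition above about 55%, limit read from the data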;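 also: 0% = DMSO-treated cells and 100% = wells with medium but no cells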
# GRIN3A LBD mod: modulators (binders) of human NR3A ligand-binding domain; 340,000 tested, 2.5% active; NR3A LBD differential scanning fluorimetry, Tm shift; 0% = protein alone, 100% = glycine-bound protein; AID 1259313; Tm shift relative to glycine control, % at 25 µM;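 active = melting temperature shift of at least 10% of the positive control shift, at one fixed dose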
# Mdm2 MdmX conf: human Mdm2/MdmX binding inhibition, confirmed. shares compounds with Mdm2 MdmX PPI. luminescent assay. inhibition, % at 8 µM. 10,000 tested, 55% active. AID 489028; in the data active = inhibition above about 40%
# Full FLuc ctr: counter-screen for Mdm2/MdmX inhibitors: full-length luciferase. shares compounds with Mdm2 MdmX PPI. SaOS-2 full-length luciferase counterscreen, luminescence. inhibition, % at 8 µM. 6,200 tested, 77% active. AID 504607;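 active = mean inhibition at 8 µM reaching about 37%, which flags the compound as non-specific, limit read from the data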;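 also: p53-null SaOS-2 cells with luciferase driven by a doxycycline-inducible promoter; compound on cells about two nights before reading with doxycycline added after day one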
# An asterisk follows results filed as active; ? = inconclusive; nt = not tested or not shown. Rows were chosen to be rich in hits. Some 6.6% of all compounds tested hit in one or more screens of this group.
SMILES,Beta cell apopt,CSC inhib,Mdm2 MdmX PPI,MPTP block,Gli-Sufu block,GRIN3A LBD mod,Mdm2 MdmX conf,others
CCOC(=O)CNC(=O)c1sc(NC(=O)/C=C/c2ccccc2)nc1C,-3.5,13.1,68.8*,0.4,-1.1,-0.7,12.2,
COC(=O)N1C(=O)[C@](c2ccc(Cl)cc2)(C(C)C)N1C(=O)OC,-0.3,24.9,56.0*,0.3,-24.6,-3.5,39.5,Full FLuc ctr=51.3*
CCOC(=O)c1c(C)[nH]c(C(=O)OCC(=O)N2CCc3ccccc32)c1C,-0.2,-15.0,70.4*,1.2,0.9,-0.1,-9.8,
COc1ccc(C(=O)CSc2nnc(CNC(=O)c3ccc(S(=O)(=O)N(C)C)cc3)o2)cc1,1.0,-5.7,14.8,-0.2,-6.4,3.5,nt,
O=C(NCCc1ccccc1)C(c1cccs1)N(C(=O)CCl)c1ccc(Cl)cc1 (stereo not given),17.5,64.1,98.9*,-1.7,95.3*,-6.3,100.1*,Full FLuc ctr=52.5*
O=[N+]([O-])c1ccccc1/C=C/C=N/Nc1ccc(S(=O)(=O)Nc2ccc(Cl)cc2)cc1[N+](=O)[O-],29.8,40.3,56.2*,4.5,3.6,11.1*,12.0,
Cc1ccc(-c2nn3c(C)nnc3s2)cc1NCc1c(F)cccc1Cl,24.4,39.4,81.4*,6.7,18.9,2.8,66.5*,Full FLuc ctr=56.5*
CCOC(=O)c1cc2c(N)c(C(=O)c3cc(C#N)c(SC)nc3C)sc2nc1C,15.9,17.6,50.4*,43.5,12.2,9.5,25.0,
O[C@H]1C[C@H](c2ccccc2)N(Cc2cccs2)C[C@@H]1n1cc(C2CC2)nn1,nt,nt,nt,-1.7,nt,nt,nt,
O=C(/C=C/c1ccccc1)/C=C/c1ccccc1,19.4,?,95.4*,-0.7,-4.6,6.4,21.9,
COc1ccc(CCNC(=O)c2ccc3c(c2)N(Cc2ccccc2)CCS3)cc1OC,-3.5,22.8,59.8*,-2.5,10.0,3.3,16.1,
O=C(NCCc1ccccc1)c1ccc2c(c1)OCO2,0.3,1.5,66.5*,-1.7,-60.0,0.6,57.0*,Full FLuc ctr=51.6*
COc1ccc(CCn2c(=O)[nH]c3cc(C(=O)N4CCN(c5ccccn5)CC4)ccc3c2=O)cc1OC,7.5,-6.1,5.2,1.6,9.0,-0.3,nt,
COc1cc(C(c2c(C)[nH][nH]c2=O)c2c(C)[nH][nH]c2=O)ccc1OCc1ccc([N+](=O)[O-])cc1,2.3,6.3,-38.5,-1.3,-16.2,-1.6,nt,
CC1(C(=O)NS(=O)(=O)c2ccccc2Cl)CCN1C(=O)Cc1ccc(Cl)cc1Cl (stereo not given),nt,nt,nt,1.1,nt,nt,nt,
Cc1onc(-c2ccccc2)c1C(=O)NC1CCC(C)CC1 (stereo not given),-1.1,27.4,15.6,4.5,2.4,2.5,nt,
Cc1c(NC(=O)Cn2[nH]c(=O)c3ccccc3c2=O)c(=O)n(-c2ccccc2)n1C,1.4,-6.2,5.9,-1.3,-3.0,0.8,nt,
O=C1c2ccccc2NC(c2ccc(Cl)cc2Cl)N1O (stereo not given),3.0,nt,65.2*,0.3,3.5,-1.1,46.1*,Full FLuc ctr=30.7
Cc1ccc(S(=O)(=O)N2C[C@@H]3CCCC[C@@H]3[C@@H](C)[C@H]2CC(=O)c2ccccc2)cc1,nt,nt,24.5,-2.5,-3.6,0.3,nt,
CC(C)n1cnc2c(Nc3ccc(F)c(Cl)c3)nc(NCCO)nc21,-1.9,-5.0,25.5,-0.5,14.4,1.9,nt,
CCOC(=O)C1=C(CC)Nc2ccccc2N=C1NC(=O)c1cc(C)on1,-0.3,nt,8.7,-0.5,-4.8,3.0,nt,
CCN(CC)CCCN=C1N[C@@H](c2cccc(F)c2)C(C(=O)OC)=C(C)N1Cc1ccccc1,-2.9,23.8,99.6*,-0.5,3.2,-0.7,83.1*,Full FLuc ctr=58.7*
S=C(NCc1ccncc1)Nc1cccc(Cl)c1,-4.6,-7.0,-36.3,3.5,1.6,0.8,nt,
CC(C)Cc1ccc([C@H](C)C(=O)O)cc1,-2.4,-2.4,9.4,-5.1,-0.1,0.8,nt,
C=CCn1cc(CN2CCC(C(=O)Nc3cccc(-c4cccc(Cl)c4)c3)CC2)c(C)n1,7.4,27.6,80.9*,16.1,20.3,-1.6,12.8,
SMILES,Beta cell apopt,CSC inhib,Mdm2 MdmX PPI,MPTP block,Gli-Sufu block,GRIN3A LBD mod,Mdm2 MdmX conf,others
O=C(Nc1cccc(C(F)(F)F)c1)c1cccc(NS(=O)(=O)c2ccc(Br)c(C(=O)O)c2)c1,-1.0,-5.6,8.0,-0.5,20.2,-5.2,nt,
CCOC(=O)c1ccccc1Nc1cn(C(C)=O)c2ccccc12,2.4,55.0,58.5*,-0.9,-13.1,-0.1,46.5*,Full FLuc ctr=79.9*
COc1ccc(C2C(C(=O)c3ccccc3)=C(C)Nc3nc4ccccc4n32)cc1OC (stereo not given),nt,-0.6,16.8,0.6,3.9,1.1,nt,
O=C(CC1CCCC1)NCCS(=O)(=O)N1CCN(c2ccccc2)CC1,nt,nt,nt,1.0,nt,nt,nt,
C=C(C)CCC(C)N1CCC(n2nccc2NC(=O)CCCc2ccccc2)CC1 (stereo not given),2.5,14.9,11.8,-2.0,30.1,0.1,nt,
O=C(CSc1nc2ccc(Cl)cc2[nH]1)c1ccc2c(c1)OCO2,2.4,-6.8,0.6,1.1,-3.6,-16.5,nt,
CCN(CC)CCCNC(=O)c1cc(-c2ccccc2)c(N2CCCCC2)s1,19.6,83.2*,75.5*,-1.6,-0.3,-3.5,54.5*,Full FLuc ctr=66.1*
COc1ccc(S(=O)(=O)N2CCOCC2)cc1NC(=O)C1CCCCN1S(=O)(=O)c1ccccc1 (stereo not given),nt,nt,nt,0.8,-0.1,0.4,nt,
CCCC(=O)Nc1ccccc1Sc1ncnc2scc(-c3ccccc3)c12,-12.8,-6.3,20.3,-1.9,16.1,-4.6,nt,
O=C1CC(N(CCc2ccccc2)C(=S)Nc2ccccc2)C(=O)N1c1ccc(Br)cc1 (stereo not given),43.0,-6.0,68.0*,24.6,6.6,29.1*,37.8,Full FLuc ctr=59.2*
CCCc1nc2oc3c(NCCCN(C)C)ncnc3c2c2c1CCCC2,0.0,54.3,99.8*,-3.7,9.4,-0.9,84.7*,Full FLuc ctr=52.4*
O=C(CN(c1cccc(Br)c1)S(=O)(=O)c1ccccc1)N/N=C/c1cc([N+](=O)[O-])ccc1O,nt,22.7,51.6*,26.4,4.1,13.5*,35.2,
Cc1ccc2nc(-c3ccc(SCC(=O)O)nc3)[nH]c2c1,7.2,-6.3,-1.9,-2.8,4.8,1.0,nt,
CCCCCCCCn1c2c(c(=N)c3ccccc31)CCC2,nt,nt,85.1*,33.0,90.6*,-5.1,85.7*,Full FLuc ctr=27.2
O=C(O)/C=C/C(=O)c1ccc2c(c1)CCc1ccccc1-2,-44.3,55.3,66.9*,-0.4,-66.2,1.4,25.8,
CCCCn1c(N)c(N(CCOC)C(=O)COC(=O)COc2ccc(CC)cc2)c(=O)[nH]c1=O,-1.4,-9.9,21.9,-1.5,-0.9,0.4,nt,
